Source: PubChem BioAssay (National Center for Advancing Translational Sciences (NCATS))
Rab9 prom act = activates the Rab9 promoter. Huh7 Rab9 promoter-luciferase reporter, luminescence, 24 h. Potency, µM (doses to about 9.22 µM), most hits filed as activators. 2.8% of 320,000 active. AID 485297; note: nearly all actives have a fitted effect of over 60% in size
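Measured in stably transfected Huh7 cells bearing a Rab9 promoter–luciferase construct: 24 h compound treatment at 37 °C, followed by luminescence detection.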
NPC1 prom act = NPC1 promoter activation; Huh7 NPC1 promoter luciferase reporter, 24 h; Potency, µM (doses to about 9.22 µM), most hits filed as activators; 2.4% of 320,000 active; AID 485313; note: nearly all actives have a fitted effect of over 60% in size
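Huh7 reporter cells (NPC1 promoter driving luciferase) are dosed with compound for 24 h at 37 °C, 5% CO2; luciferase detection reagent is then added and luminescence measured after 10 min at ambient temperature.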
SMN2 splice enh = increases expression of the SMN2 splice variant | HEK293 SMN2-luciferase splicing reporter, luminescence, 30-36 h | Potency, µM (series often up to 46.1 µM), most hits filed as activators | 2.8% of 210,000 active | AID 1458; note: nearly all actives have a fitted effect of over 55% in size
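HEK293 cells carry an SMN2 minigene-luciferase reporter in which exon 7 inclusion puts luciferase in frame. Cells were seeded at 2000 cells/well, attached for 10-12 hours, then exposed to compounds for 30-36 hours at 37C before ONE-Glo luminescence.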
ELG1 genotoxic = genotoxicity induction in ELG1-luciferase HEK293T cells | HEK293T ELG1-luciferase reporter, luminescence, 16 h | Potency, µM (doses to about 46 µM), usual class: activators | 1.3% of 330,000 active; note: nearly all actives have a fitted effect of over 60% in size
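Genotoxic stress is detected as increased luminescence from luciferase-tagged ELG1 in HEK293T cells, measured with ONE-Glo after a 16 hr treatment at 37 °C.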
uPA generation = inhibitors of cell surface uPA generation; cell surface uPA generation assay, qHTS; 0.31% of 330,000 active; Potency, µM (series often up to 38.3 µM), hits mostly inhibitors; active = well fitted inhibition curve with a large enough effect; inconclusive = small, poorly fitted or top-dose-only effect; inactive = no such curve, though single readings can be large or run the other way; tested in mouse RAW 264.7 cells; note: nearly all actives have a fitted effect of over 55% in size
FLuc modulator = inhibits or activates purified firefly luciferase, miR-21 counter-screen; P08659; purified FLuc, Km substrates, luminescence inhibition; Potency, µM (doses to about 57.5 µM), usual class: inhibitors; 6.9% of 360,000 active; note: nearly all actives have a fitted effect of over 55% in size
Target sequence (P08659 whole entry, looked up): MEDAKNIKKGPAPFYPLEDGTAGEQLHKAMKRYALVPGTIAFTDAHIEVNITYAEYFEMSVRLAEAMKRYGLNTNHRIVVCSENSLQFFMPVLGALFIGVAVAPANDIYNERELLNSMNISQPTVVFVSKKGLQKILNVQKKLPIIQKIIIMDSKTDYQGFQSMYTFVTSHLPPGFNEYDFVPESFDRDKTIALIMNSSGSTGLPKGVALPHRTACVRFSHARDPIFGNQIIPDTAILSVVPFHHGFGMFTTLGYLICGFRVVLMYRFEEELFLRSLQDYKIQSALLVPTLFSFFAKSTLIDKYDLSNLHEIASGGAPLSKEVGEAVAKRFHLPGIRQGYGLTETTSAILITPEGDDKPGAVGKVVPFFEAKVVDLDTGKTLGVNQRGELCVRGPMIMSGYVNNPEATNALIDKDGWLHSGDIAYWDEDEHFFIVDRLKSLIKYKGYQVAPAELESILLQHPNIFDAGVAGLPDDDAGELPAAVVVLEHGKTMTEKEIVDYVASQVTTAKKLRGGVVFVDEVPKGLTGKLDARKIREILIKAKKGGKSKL
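Purified P. pyralis luciferase (10nM final) with 10uM D-luciferin and 10uM ATP (Km levels) in 50mM Tris acetate pH 7.5, 10mM Mg acetate, 0.01% Tween-20, 0.05% BSA; qHTS 6-point titration, ~60 µM downward; luminescence read.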
Numbers stand for hits; - = inactive; ? = inconclusive; . = no result shown. A selection: hits, their analogues and other compounds. The true share with any hit is near 7.3%. Unless noted, calls come from the whole dose curve; as a rule, active = well fitted curve in the direction sought with a large enough effect; inconclusive = small, poorly fitted or top-dose-only effect, or another doubt; inactive = no such curve, though single readings can be large; an effect the other way counts as inactive or inconclusive.

SMILES	Rab9 prom act	NPC1 prom act	SMN2 splice enh	ELG1 genotoxic	uPA generation	FLuc modulator
C=CC[C@]12C=C(OC)C(=O)C(OC)=C1O[C@@H](c1ccc3c(c1)OCO3)[C@H]2C	.	.	.	.	-	.
COc1ccccc1-c1cc(C(=O)NCCc2ccccc2)no1	3.5µM	?	25µM	13µM	-	9.5µM
CCOc1ccc(C(=O)Nc2nc3ccccc3[nH]2)cc1OCC	-	-	-	-	-	?
CCCCOc1ccc(C(=O)Nc2ccc(N3CCN(C)CC3)cc2)cc1	-	-	-	-	-	-
O=C(CSc1nc2cc(Cl)ccc2o1)NCCc1ccccc1	-	-	.	-	-	-
CCN1CCN(c2nc(Nc3ccc(NC(C)=O)cc3)nc(Nc3ccc(NC(C)=O)cc3)n2)CC1	-	-	.	-	-	?
Cc1cc2ncc(-c3ccccc3)nc2cc1C	0.794µM	1.26µM	5.01µM	1.64µM	-	0.601µM
CC(C)c1ccc(-c2nnn(CC(=O)N3CCCCC3)n2)cc1	-	-	.	-	-	?
CC(/C=C/c1ccc(OCc2ccccc2)cc1)=N\O	2.8µM	2.8µM	11µM	15µM	-	2.4µM
COc1ccc(C(c2sc3ncnn3c2O)N2CCN(c3ccccc3F)CC2)cc1OC (centres undefined)	-	-	-	?	-	7.6µM
COc1ccc(C(=O)Oc2ccc(C(=S)N3CCOCC3)cc2)cc1	-	-	.	-	-	21.3µM
CC1CCCC(C)N1C(=O)c1cc(-c2ccc(Cl)c(Cl)c2)on1 (centres undefined)	?	?	-	-	-	12µM
CCOC(=O)c1ccc(NC(=O)C(=O)NCc2ccccn2)cc1	-	-	-	-	-	-
O=C(NCCc1ccc(F)cc1)Nc1ccc2c(c1)OCO2	2.8µM	?	.	-	-	?
Cc1ccc(NC(=O)c2ccc(CSc3nnc(-c4ccncc4)n3C)cc2)c(C)c1	-	-	-	-	-	?
S=c1[nH]c(-c2ccccc2)cn1/N=C/c1cccc2ccccc12	-	-	-	-	-	?
CCOC(=O)C1CCN(c2ncnc3nc[nH]c23)CC1	-	-	-	-	?	-
COc1ccc2nc(NC(=O)CN3C(=O)NC4(CCCCC4)C3=O)sc2c1	-	-	.	-	-	15µM
Cc1ccn2c(c1)nc(=S)n2C(=O)c1ccco1	1.6µM	4µM	18µM	?	.	1.5µM
c1ccc(-c2ncc(CSc3nncn3-c3ccccc3)s2)cc1	-	-	-	-	-	-
CC(C)c1ccc(NC(=O)CSC2=Nc3ccccc3C3=NC(CC(=O)NCc4cccs4)C(=O)N23)cc1 (centres undefined)	.	.	.	.	.	-
O=C(O)/C=C/C(=O)NNC(=O)c1cc(-c2ccccc2)n[nH]1	-	-	-	-	-	10.7µM
Cc1cc(NC(C)c2ccccc2)n2ncc(-c3ccccc3)c2n1 (centres undefined)	4µM	2.5µM	.	?	-	12µM
Cc1c(CC(=O)N2CCCCC2)c(=O)oc2cc3occ(C(C)(C)C)c3cc12	.	.	-	.	.	-
Cc1ccc(Cn2ccc(C3CC3)n2)cc1	?	?	?	-	-	17µM
SMILES	Rab9 prom act	NPC1 prom act	SMN2 splice enh	ELG1 genotoxic	uPA generation	FLuc modulator
O=C(O)c1cc(N2N=C(C(F)(F)F)/C(=C/C=C/c3ccco3)C2=O)ccc1Cl	-	-	.	-	-	24µM
Cn1c(NC(=O)/C=C/c2c(F)cccc2Cl)cc(=O)n(C)c1=O	-	-	-	-	-	-
COc1cc(/C=C2\OC(=O)c3c(OC)cccc32)ccc1O	?	?	-	10µM	-	3.4µM
O=C(O)c1cc(N/N=C/c2ccc3c(c2)OCO3)ccc1Cl	0.1µM	0.282µM	4.47µM	?	-	0.757µM
COc1ccc(C(=O)N2CCC(c3nc(-c4ccc(S(=O)(=O)N5CCCC5)cc4)no3)CC2)cc1	.	.	-	.	.	-
O=C(Cc1cccc(NC(=O)C2CCN(C(=O)c3ccccc3)CC2)c1)Nc1cccc(C(=O)N2CCCCC2)c1	.	.	.	.	-	.
CCOC(=O)c1c(C)[nH]c(CCC(=O)Nc2ccc(C)c(F)c2)c1C	.	.	.	.	.	-
N#C/C(=C/c1ccco1)c1nc2ccccc2s1	3.55µM	-	?	16.4µM	?	1.9µM
Cc1ccc(OCCNC(=O)c2ccc3ccccc3n2)cc1	-	-	.	-	-	?
O=C(O)c1ccc(/C=C/c2ccc3cccc(O)c3n2)cc1	3.5µM	3.5µM	22µM	?	-	2.4µM
COc1ccccc1Nc1cc(C(=O)NCc2cccs2)c2ccccc2n1	.	.	-	.	.	9.53µM
COc1cccc(C(=O)Nc2ccc(NC(=O)C(C)(C)C)cn2)c1	0.316µM	0.355µM	0.891µM	?	-	0.849µM
Cc1cc(C(=O)CN2C(=O)NC(CC(C)C)C2=O)c(C)n1C1CC1 (centres undefined)	.	.	.	-	-	.
Cc1ccc(C(=O)/C=C/c2ccc3ncccc3c2)cc1	-	-	.	?	-	3.8µM
Cc1ccc2cc3cc(C(=O)N(C)c4ccccc4C)oc3nc2c1	.	.	16µM	.	.	6.7µM
CSc1nnc(NC(=O)c2ccc3c(c2)OCO3)s1	0.112µM	0.224µM	.	0.259µM	-	0.477µM
COCC1CCN(C(=O)c2cc(COc3ccc(C)c(C)c3)on2)C1 (centres undefined)	-	-	.	-	-	-
CCOc1ccc2nc(NC(=O)CSc3nnc(-c4ccncc4)n3CC3CCCO3)sc2c1 (centres undefined)	?	?	-	?	-	2.4µM
COC(=O)c1ccc(COc2ccc(NC(C)=O)cc2)o1	-	-	.	-	-	-
O=C(CSc1nc2ccsc2c(=O)n1Cc1ccccc1F)NCc1ccccc1Cl	.	.	.	.	.	-
CN(C)c1ccc(NC(=S)c2ccccn2)cc1	0.32µM	?	0.5µM	?	-	0.085µM
COc1cc(OC)cc(-c2nnc(SCC(=O)Nc3cccc(C(=O)O)c3)s2)c1	-	-	-	-	-	15µM
CC(C)Sc1nc(SCC(=O)O)c2c3c(sc2n1)COC(C)(C)C3	?	?	.	?	-	13µM
Cc1cc(Nc2cccc(C(F)(F)F)c2)nc2ccc(NC(=O)c3ccc(N(C)C)cc3)cc12	.	.	-	.	.	-
COCCCC1CCN(C(=O)c2cc(COc3cc(C)ccc3C)on2)CC1	3.55µM	2.51µM	.	?	-	12µM
SMILES	Rab9 prom act	NPC1 prom act	SMN2 splice enh	ELG1 genotoxic	uPA generation	FLuc modulator
O=C(Cn1ncc(Cl)c(Cl)c1=O)N1CCN(Cc2ccccc2)CC1	-	-	-	-	11.2µM	-
CC1CCCN(C(=O)Cn2c(=O)n(CC3CCC(C(=O)NC(C)C)CC3)c(=O)c3sccc32)C1 (centres undefined)	.	.	.	.	.	-
COc1ccc(OC)c2sc(N(Cc3cccnc3)C(=O)c3ccc(C(C)=O)cc3)nc12	.	.	.	.	.	-
O=C(Nc1cccc(NC(=O)c2ccc3c(c2)OCO3)c1)c1ccccc1	-	-	-	-	-	?
COc1ccc(OC)c(/C=N\Nc2nccs2)c1	.	.	.	.	-	.
O=S(=O)(Nc1ccc(N2CCCCC2)cc1)c1ccc(F)cc1F	-	-	.	-	-	-
O=C(/C=C/c1ccc(Cl)cc1)Nc1nccs1	0.316µM	0.631µM	3.98µM	?	?	1.35µM
O=C(CCS(=O)(=O)c1ccccc1)NCCS(=O)(=O)c1ccccc1	-	-	-	-	-	-
Cc1ccc2nc(NC(=O)C3CC3C)sc2c1 (centres undefined)	?	1.1µM	.	-	-	5.4µM
